An excerpt weighted towards active compounds, which were near 0.54% of everything screened.
PvdQ acylase: P. aeruginosa PvdQ acylase inhibitors, primary screen, biochemical, fluorescence, plate reader and imaging, single point; PvdQ acylase [Pseudomonas aeruginosa LESB58]; inhibition, % at 10 µM; purified PvdQ acylase; AID 488965, 2010; hit rate 0.063% among 340,000; in the data active means inhibition above about 30%, passing the limit was not always enough;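 further: 0% = vehicle neutral wells and 100% = reference inhibitor wells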
Efflux pump inh: inhibitors of Candida efflux pumps in yeast, primary screen, S. cerevisiae, Nile Red, multiplex | S. cerevisiae Candida pump triplex | inhibition, % at 10 µM | hit rate 0.44% among 330,000 | AID 485275, 2010;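 active means plate passing quality check with inhibition over a set limit, or well fluorescence over plate mean plus 4 SD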;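 further: Nile Red retained in pooled yeast measured as flow cytometry median fluorescence; 0% = buffer negative control and 100% = Enniatin B positive control; higher means more Nile Red kept so more efflux inhibition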
ERp5 block: inhibitors of ERp5-driven insulin aggregation, primary screen, biochemical, turbidity, absorbance 650 nm, single point. 90 min. inhibition, % at 9.99 µM. hit rate 0.05% among 350,000;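 active means mean replicate inhibition above about 25%, with every replicate also reaching it, limit read from the data, passing the limit was not always enough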
Target sequence (Q15084 whole entry, looked up): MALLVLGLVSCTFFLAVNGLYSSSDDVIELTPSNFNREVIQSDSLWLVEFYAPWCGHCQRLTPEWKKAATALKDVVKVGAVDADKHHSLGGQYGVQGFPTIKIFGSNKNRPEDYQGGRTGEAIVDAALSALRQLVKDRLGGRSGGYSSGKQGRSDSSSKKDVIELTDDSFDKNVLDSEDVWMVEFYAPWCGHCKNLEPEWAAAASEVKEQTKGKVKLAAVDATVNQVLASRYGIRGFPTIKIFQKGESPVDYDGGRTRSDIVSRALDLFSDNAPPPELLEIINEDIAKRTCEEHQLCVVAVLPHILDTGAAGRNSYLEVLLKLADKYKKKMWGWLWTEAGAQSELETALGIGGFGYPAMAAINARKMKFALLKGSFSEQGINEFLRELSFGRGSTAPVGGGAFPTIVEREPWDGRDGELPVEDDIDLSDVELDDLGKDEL
PDI turbidity: inhibitors of human PDI, primary screen, biochemical, turbidity, single point, plate reader. Protein disulfide-isomerase (Homo sapiens), P07237. hit rate 0.052% among 350,000. inhibition, % at 10 µM. PDI insulin aggregation turbidity, A650, 90 min;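 active means mean inhibition across replicates of 30% or more, whatever share of single replicates reach that level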
Rtt109 HAT inh: inhibitors of C. albicans Rtt109/Vps75 HAT, primary screen, biochemical, ThioGlo CoA-SH fluorescence, plate reader | purified Rtt109/Vps75, 4 h | inhibition, % at 34.9 µM | hit rate 0.16% among 330,000;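 active means inhibition of at least 50% in every replicate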
Yeast cmpd fluor: counter-screen for efflux pump inhibitors: compound fluorescence; shares compounds with Efflux pump inh; fluorescence ratio to DMSO, % at 10 µM; hit rate 4% among 1,700; S. cerevisiae AD/pABC3, flow cytometry;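 active means fluorescence ratio to DMSO above its plate's cutoff, the plate mean ratio plus 5 SD, cut at about 210% in these data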;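 further: unstained yeast with no Nile Red so the signal is compound autofluorescence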
CaMdr1 efflux inh: inhibitors of Candida albicans Mdr1 efflux, confirmation, flow cytometry, singleplex, Cherry Pick1 set. shares compounds with Efflux pump inh. S. cerevisiae AD/CaMDR1, Nile Red efflux. AID 588518, 2011. inhibition, % at 10 µM. hit rate 1% among 1,700; in the data active means inhibition above about 26%;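 further: 0% = DMSO vehicle and 100% = reference inhibitor; higher means more Nile Red retained so more efflux inhibition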
CaCdr2 efflux inh: inhibitors of Candida albicans Cdr2 efflux pump, confirmation, S. cerevisiae AD/CaCDR2, flow cytometry, cherry pick 1, singleplex. shares compounds with Efflux pump inh. Nile Red retention. Nile Red retention ratio vs DMSO, % at 10 µM. hit rate 4% among 1,700; in the data active means Nile Red retention ratio vs DMSO above about 190%;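 further: higher ratio means more blocking of Cdr2 efflux of the dye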
Cdr1 pump inh: inhibitors of Candida albicans Cdr1 efflux pump, confirmation, S. cerevisiae AD/CaCDR1, flow cytometry, cherry pick 1, singleplex | Nile Red efflux | hit rate 1% among 1,700 | shares compounds with Efflux pump inh | inhibition, % at 10 µM;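 active means inhibition above the screen-wide mean plus twice its standard deviation, cut at about 32% in these data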
An asterisk follows results filed as active; nt = no result shown.

SMILES	PvdQ acylase	Efflux pump inh	ERp5 block	PDI turbidity	Rtt109 HAT inh	Yeast cmpd fluor	CaMdr1 efflux inh	CaCdr2 efflux inh	Cdr1 pump inh
CN(C)C(=O)[C@H]1[C@H](CO)[C@H]2Cn3c(ccc(C4=CCCC4)c3=O)[C@@H]1N2CC1CCCC1	nt	nt	3	nt	nt	nt	nt	nt	nt
O=C(C[C@@H]1C[C@@H]2c3cc(NC(=O)Nc4ccc(C(F)(F)F)cc4)ccc3O[C@@H]2[C@@H](CO)O1)NCc1cc(F)ccc1F	nt	nt	1	nt	nt	nt	nt	nt	nt
COc1ccc(C(C(=O)NC(C)(C)C)N(Cc2ccc(C)cc2)C(=O)CCC(=O)Nc2cc(C)on2)cc1 (stereo not given)	-11	0	2	5	19	nt	nt	nt	nt
CCC(C)(C)NC(=O)C(c1ccc(OC)cc1)N(Cc1ccco1)C(=O)CCC(=O)Nc1cc(C)on1 (stereo not given)	-17	0	nt	-1	3	nt	nt	nt	nt
COC(=O)NCc1ccc(S(=O)(=O)N2CCOCC2)cc1	-13	0.5*	nt	0	-4	95	0	106	0
C/C=C/c1cnc2c(c1)C(=O)N([C@@H](C)CO)C[C@H](C)[C@@H](CN(C)C(=O)NC1CCCCC1)O2	nt	nt	11	nt	nt	nt	nt	nt	nt
COCC(=O)N1CC2(CCN(Cc3ccc(Cl)cc3)CC2)c2c([nH]c3cc(OC)ccc23)[C@H]1CO	nt	nt	4	nt	nt	nt	nt	nt	nt
O=S(=O)(Nc1nc2ccccc2nc1Nc1ccc2c(c1)OCO2)c1ccccc1	-11	0	nt	11	6	nt	nt	nt	nt
COc1ccc(-c2cc(=O)n(-c3ccc([N+](=O)[O-])cc3)[nH]2)cc1	-6	14*	nt	6	4	87	0	104	0
Cc1cc(=O)oc2cc(OC(C(=O)O)c3ccccc3)ccc12 (stereo not given)	13	1.1*	1	-2	3	101	0	87	0
COc1ccc(C(CCNCc2ccc(F)cc2)c2ccc(F)cc2)cc1 (stereo not given)	6	0	-2	6	1	nt	nt	nt	nt
CC(=O)N(C)C[C@@H]1Oc2ncc(-c3cncnc3)cc2C(=O)N([C@@H](C)CO)C[C@H]1C	nt	nt	1	nt	nt	nt	nt	nt	nt
COc1ccc(C(C(=O)NC(C)(C)C)N(Cc2ccco2)C(=O)CCC(=O)Nc2cc(C)on2)cc1 (stereo not given)	-5	0	nt	0	19	102	0	107	0
CC(C)C#Cc1ccc([C@@H]2[C@@H](CO)N3C(=O)CN(C(=O)NC4CCCCC4)C[C@H]23)cc1	nt	nt	-6	nt	nt	nt	nt	nt	nt
COc1ccc(OC)c(-c2csc(NC(=O)CN3C(=O)C4CCCCC4C3=O)n2)c1 (stereo not given)	8	0.4*	-3	-2	30	103	0	82	0
O=c1[nH]c(C2CCN(S(=O)(=O)c3ccc4c(c3)OCCO4)CC2)nc2c1nnn2Cc1cccc(F)c1	19	3.2*	1	16	13	108	0	106	1
O=C(Cc1ccc(Cl)cc1)NC(=S)Nc1ccccc1N1CCOCC1	-3	1.4*	nt	-13	8	112	0	102	0
NC1=NC[C@@H](Cc2ccc(O)cc2)N1CCc1cc(C(F)(F)F)cc(C(F)(F)F)c1	-27	0	0	-11	1	nt	nt	nt	nt
COc1ccc(CNCCC(c2ccc(F)cc2)c2ccc(OC)cc2)cc1 (stereo not given)	3	10*	nt	6	13	96	0	109	0
Cc1cccc(S(=O)(=O)Nc2nc3ccccc3nc2Nc2ccc3c(c2)OCO3)c1	-4	10.0*	3	-3	-8	106	0	118	0
Nc1ncc2c(n1)-c1cc(Cl)ccc1SC2	7	0.6*	2	-2	12	114	0	112	0
CC(C)(C)CN1C(N)=NC[C@@H]1Cc1ccc(O)cc1	-13	0	-2	24	-2	104	0	112	0
CCCCN1C(N)=NC[C@H]1Cc1ccc(O)cc1	8	0	2	5	4	99	0	101	0
O=C(NC(=S)Nc1ccccc1N1CCOCC1)c1ccc(-c2cccc(Cl)c2)o1	-7	11*	nt	-2	-2	105	0	89	0
CCCC#Cc1ccc2c(c1)O[C@@H](CN(C)C(=O)C1CCC1)[C@@H](C)CN([C@@H](C)CO)S2(=O)=O	nt	nt	7	nt	nt	nt	nt	nt	nt
SMILES	PvdQ acylase	Efflux pump inh	ERp5 block	PDI turbidity	Rtt109 HAT inh	Yeast cmpd fluor	CaMdr1 efflux inh	CaCdr2 efflux inh	Cdr1 pump inh
COc1ccc(NS(=O)(=O)c2cc(NC(=O)c3cccnc3Cl)ccc2N2CCCC2)cc1	5	0.5*	1	2	25	116	0	99	0
N#Cc1cccc(-c2ccc(C3[C@@H]4CN(C(=O)Nc5ccc6c(c5)OCO6)C[C@H]3N4)cc2)c1 (stereo not given in full)	nt	nt	6	nt	nt	nt	nt	nt	nt
COc1ccccc1NC(=O)C1CCN(S(=O)(=O)c2cccs2)CC1	3	172*	-1	-8	2	111	1	108	0
CCCN1C[C@@H](C)[C@@H](OC)CN(C)C(=O)c2ccc(NC(=O)C3CC3)cc2OC[C@H]1C	nt	nt	1	nt	nt	nt	nt	nt	nt
CCC(=O)Nc1ccc2c(c1)C(=O)N(C)[C@H]1CC[C@H](CC(=O)O)O[C@@H]1CO2	nt	nt	-5	nt	nt	nt	nt	nt	nt
COCCN(C(=O)CCC(=O)Nc1cc(C)on1)C(C(=O)NC(C)(C)C)c1ccc(OC)cc1 (stereo not given)	-9	0	-1	7	-2	99	0	108	0
O=c1c(-c2ccccc2)c[nH]n1-c1cccc([N+](=O)[O-])c1	-4	1.0*	-3	3	0	99	0	104	0
COc1ccc(CNC(=O)c2ccc(S(=O)(=O)N3CCOCC3)cc2)cc1	-16	nt	1	0	-3	nt	nt	nt	nt
NC1=NC[C@@H](Cc2ccc(O)cc2)N1CCc1cccc(F)c1	-22	0	-3	1	4	109	0	98	0
CC(C)(C)CN1C(N)=NC[C@H]1Cc1ccc(O)cc1	-12	1	8	7	-6	nt	nt	nt	nt
CCCCN1C(N)=NC[C@@H]1Cc1ccc(O)cc1	-7	0	0	13	-2	98	0	105	0
